This is an account of results in PubChem BioAssay (NCI).

Assay [1] can be described thus: NCI Yeast Anticancer Drug Screen. Data for the rad50 strain (AID 155).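 Note: 0% = growth of vehicle-only cultures of the same strain.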 The note with it: S. cerevisiae rad50 strain growth inhibition; at 50.0 µM; stronger effect = higher value. The gist of the method:
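Cells are treated with compound, grown, and their growth is then scored against vehicle-only cultures of the same repair-deficient yeast strain.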

The nature of assay [2]: NCI Yeast Anticancer Drug Screen. Data for the mec2-1 strain (AID 157). The note with it: S. cerevisiae mec2-1 strain, at 50.0 µM, stronger effect = higher value. The gist of the method:
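Each compound was tested on mec2-1 yeast, a strain altered in DNA damage repair or cell cycle control. Growth inhibition is reported relative to vehicle.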

Assay [3] is described as follows: NCI Yeast Anticancer Drug Screen. Data for the sgs1 mgt1 strain (AID 161).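 Note: 0% = growth of cultures given vehicle only.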 The note with it: S. cerevisiae sgs1 mgt1 strain, at 50.0 µM, stronger effect = higher value. Summed up: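 Read-out: growth inhibition vs vehicle controls. Cells: mutant yeast strain deficient in DNA damage repair.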
Assay [4] can be described thus: NCI Yeast Anticancer Drug Screen. Data for the cln2 rad14 strain (AID 165).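 Note: 0% = growth equal to vehicle treated cultures.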 The note with it: S. cerevisiae cln2 rad14 strain, at 50.0 µM, stronger effect = higher value. Summed up: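 Test compounds were added to cln2 rad14 yeast cultures; inhibition of growth was then determined by comparison with vehicle treatment.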
A short description of assay [5]: NCI Yeast Anticancer Drug Screen. Data for the bub3 strain (AID 167). The settings on record: S. cerevisiae bub3 mutant strain, at 50.0 µM, stronger effect = higher value. The gist of the method:
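Part of a panel of yeast mutants defective in DNA damage repair or cell cycle regulation. Each strain is grown with compound, and inhibition is calculated relative to solvent-treated cultures.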

Assay [6] is described as follows: NCI Yeast Anticancer Drug Screen. Data for the mlh1 rad18 strain (AID 175). The note with it: S. cerevisiae mlh1 rad18 strain growth inhibition; at 50.0 µM; stronger effect = higher value. Summed up:
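Inhibition values reflect reduced growth of mutant yeast versus vehicle-treated controls following compound exposure; the mutations affect DNA damage repair.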

Each structure is given as a SMILES string. About 79,000 compounds went through this panel and 15% of them were active in at least one assay; those are over-represented in the sample as a whole. Unmarked numbers belong to inactive results. The source made the active and inactive calls. Cut-off read from the data, not from the text of the source: active = growth inhibition above about 70%; inactive = the rest.

`CC(C)COCC1COC2(OCC(C)(C)C2OC(=O)Nc2ccccc2)O1` (stereo unspecified): the growth inhibition in assay [1] is 5.55%; in assay [2] it was -0.6%; in assay [3], -12.4%; in assay [4], -5.6%; in assay [5], 5.95%; in assay [6], 17.6%.
For the compound `O=C(CCCCCC(=O)CC(=O)CCc1ccccc1)CC(=O)CCc1ccccc1`, the growth inhibition in assay [1] is 53.3%; in assay [2], 36.4%; in assay [3], 53.5%; in assay [4] it was 15.4%; in assay [5], 19.1%; in assay [6] it was 56.6%.
Take `CCCC1OC(c2ccccc2)OCC1CC` (stereo unspecified): the growth inhibition in assay [1] was 6.45%; in assay [2], 20.2%; in assay [3], -12.7%; in assay [4] it was -36.9%; in assay [5] it was 15.8%; in assay [6], 9.05%.
As for `CC(=O)Nc1ccc(S(=O)(=O)Oc2noc3ccccc23)cc1`, the growth inhibition is 9.8% in assay [1]; 3.45% in assay [2]; 16.2% in assay [3]; 11.1% in assay [4]; 18.1% in assay [5]; 23.1% in assay [6].
Turning to `NC(N)=N/N=C/c1c(Cl)nc2n1CCS2`, the growth inhibition is -7.35% in assay [1]; -32.2% in assay [2]; -9.5% in assay [3]; 3.5% in assay [4]; 22.4% in assay [5]; -6.8% in assay [6].
Consider `COc1cccc(/C=N\N=C\c2cccc(OC)c2O)c1O`, for which the growth inhibition is 2.65% in assay [1]; 2.7% in assay [2]; -11.4% in assay [3]; -7.05% in assay [4]; 26.6% in assay [5]; 33.9% in assay [6].
Regarding `CCCCCCCCCCCC(=O)Nc1ccc(C(C)C)cc1`, the growth inhibition in assay [1] was 4.75%; in assay [2], -7.6%; in assay [3] it was -13.3%; in assay [4], 18.3%; in assay [5], 21.2%; in assay [6], -12.8%.
On to `O=C(/C(=N/O)c1ccc(Cl)cc1)c1ccccc1`, for which the growth inhibition in assay [1] is 99.5% (active); in assay [2] it was 99.5% (active); in assay [3] it was 99.4% (active); in assay [4], 99% (active); in assay [5], 99.3% (active); in assay [6], 99.6% (active).
On to `CCOC(=O)c1[nH]c2ccsc2c1C[N+]1(C)CCCCC1`, for which the growth inhibition in assay [1] is 38.1%; in assay [2], 5.8%; in assay [3] it was 36.9%; in assay [4], -3.7%; in assay [5] it was -0.85%; in assay [6], 16.3%.
As for `CC(=S)NC(=O)Nc1cccc2ccccc12`, the growth inhibition in assay [1] is 19.2%; in assay [2] it was -8.45%; in assay [3], 2.4%; in assay [4], -50.6%; in assay [5] it was -10.2%; in assay [6] it was 10.8%.
Turning to `CCCCNC(=O)NCCCC`, the growth inhibition in assay [1] was 5.85%; in assay [2], 3.6%; in assay [3] it was -5.75%; in assay [4], -4.5%; in assay [5], -2.65%; in assay [6], -0.15%.
For the compound `CCOC(=O)c1cnc(NCCCNc2ncc(C(=O)OCC)c(=O)[nH]2)[nH]c1=O`, the growth inhibition was -2.65% in assay [1]; 4% in assay [2]; -2.6% in assay [3]; -44.9% in assay [4]; 3.8% in assay [5]; 10.3% in assay [6].
On to `CCOC(=O)CSCCC(=O)OC`, for which the growth inhibition in assay [1] is -1.3%; in assay [2], 3.1%; in assay [3], -0.8%; in assay [4] it was -5.5%; in assay [5], -0.05%; in assay [6], 1.35%.
Turning to `O=C(NC(Cc1cnc[nH]1)C(=O)N1CCCC1)C1CCCC1` (stereo unspecified), the growth inhibition in assay [1] is -22.4%; in assay [2], -20.4%; in assay [3], 13.7%; in assay [4], 6.2%; in assay [5] it was 0.9%; in assay [6], -14.3%.
For `C=CCCC(=O)OC(C)(C)C`, the growth inhibition in assay [1] is 16.8%; in assay [2], -15.4%; in assay [3], 21.4%; in assay [4], 7.2%; in assay [5] it was 6.1%; in assay [6] it was 1.95%.
As to `COc1c2c(cc3c1[C@@H]1Oc4c(ccc(O)c4CC=C(C)C)[C@@H]1CO3)OC(C)(C)C=C2`, the growth inhibition in assay [1] is 45.5%; in assay [2] it was 52.7%; in assay [3], 36.9%; in assay [4] it was 55.2%; in assay [5] it was 44.5%; in assay [6], 41.4%.
Take `CC(=O)Nc1cc2c(cc1[N+](=O)[O-])-c1ccc([N+](=O)[O-])cc1C2=O`: the growth inhibition in assay [1] was 3.9%; in assay [2] it was 4.4%; in assay [3], 5.8%; in assay [4] it was 3.2%; in assay [5] it was 13%; in assay [6], -9.8%.
For the compound `N#Cc1n[nH]n(C2CCCCC2)c1=O`, the growth inhibition in assay [1] is -29.4%; in assay [2] it was -12.8%; in assay [3], -13.3%; in assay [4], -0.3%; in assay [5] it was -20.1%; in assay [6] it was -14.2%.
For `C[Si](C)(C)Oc1cc(N=NNC2=CC(=O)c3ccccc3C2=O)c(O)c2ccccc12`, the growth inhibition is -0.1% in assay [1]; 2.2% in assay [2]; -11.8% in assay [3]; -24% in assay [4]; 7.6% in assay [5]; 5.15% in assay [6].
On to `COc1ccc2c(ccc3[nH]c4c(C)cnc(NCCCN)c4c32)c1`, for which the growth inhibition in assay [1] was -39.6%; in assay [2], -31.8%; in assay [3] it was -29.3%; in assay [4], -15.1%; in assay [5], -17.4%; in assay [6] it was -39.8%.
As to `Cc1ccc(S(=O)(=O)NN=C2CCCCCC2)cc1`, the growth inhibition is 8.65% in assay [1]; 7.55% in assay [2]; 8.75% in assay [3]; -24.9% in assay [4]; -12.4% in assay [5]; 5.65% in assay [6].
